From PubChem BioAssay AID504652 (National Center for Advancing Translational Sciences (NCATS), 2011)
The whole screen tested about 360,000 compounds, of which about 11,000 (3.1%) were called active. This excerpt belongs to a sample that is enriched for actives. Unmarked numbers belong to inactive results. No stated cut-off is given here; in the data, active means activity change below about -30%; inactive means the rest.

These compounds were tested against D(1A) dopamine receptor (Homo sapiens) (UniProt P21728) (assay: Antagonist of Human D 1 Dopamine Receptor: qHTS). Settings: HEK293 TREx D1 cells, calcium flux, dopamine EC80; at 10 µM; active compounds read low.
Chain of D(1A) dopamine receptor (Homo sapiens) (P21728 whole entry, looked up): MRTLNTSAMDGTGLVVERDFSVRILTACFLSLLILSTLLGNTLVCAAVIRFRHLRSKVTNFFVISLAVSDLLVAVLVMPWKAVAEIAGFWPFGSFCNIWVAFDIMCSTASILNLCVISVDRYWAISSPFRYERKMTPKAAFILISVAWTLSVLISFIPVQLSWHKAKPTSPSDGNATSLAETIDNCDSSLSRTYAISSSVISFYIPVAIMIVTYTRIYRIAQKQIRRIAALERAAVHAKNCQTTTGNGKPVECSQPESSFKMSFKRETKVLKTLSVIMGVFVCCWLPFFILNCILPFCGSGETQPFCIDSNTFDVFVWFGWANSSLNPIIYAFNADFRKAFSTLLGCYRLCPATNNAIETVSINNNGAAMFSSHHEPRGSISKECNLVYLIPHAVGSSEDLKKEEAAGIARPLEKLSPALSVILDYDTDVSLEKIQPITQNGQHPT
Text: Dopamine receptors (DARs) are involved in the etiology and/or therapy of a number of neuropsychiatric and endocrine disorders. For instance, all receptor-based antiparkinsonian drugs work via stimulating the […] DAR subtype whereas all FDA-approved antipsychotic agents are antagonists of this receptor. […] There are three different types of allosteric modulators that we are seeking, two of which will stimulate or augment receptor signaling, allosteric agonists and potentiators, while the third, allosteric antagonists, will attenuate receptor signaling. The present primary screening assay measures compound antagonism after an EC80 addition of dopamine by tracking calcium flux in a […], inducible Hek293 Trex D1 cell line. NIH Chemical Genomics Center [NCGC] NIH Molecular Libraries Probe Centers Network [MLPCN] MLPCN Grant: NS064831-01 Assay Submitter (PI): David Sibley
Freshly passaged cells are plated in 1536 well black, clear bottom plates at a density of 4000 cells/well in 3 ul of complete media containing 1x tetracycline inducer. After an overnight incubation at 30 C in 5% CO2, cells are loaded with 2 ul of the no wash Calcium Assay Kit (ABD Bioquest) and incubated at room temperature for 30 to 90 minutes. Agonist read: A 10 cycle (1 second/cycle) baseline measurement is taken and then the FDSS online 1536 pintool delivers 23 nl of compound library (as well as dopamine controls) to the plate. The plate is measured for kinetically at 1 cycle/sec for 180 seconds. Following the 180 second read, 1 ul of an EC80 (negative modulation assay) is delivered by an onboard pipette head. Measurements are taken kinetically for an additional 180 seconds.
On the % scale 0 is the no-effect control and ±100 the full control effect.

SMILES	activity change, negative = inhibition
CCn1c(CNC(=O)c2ccc(OC)c(OC)c2)nnc1SCC(=O)Nc1ccccc1	-0.592%
Cc1ccc(S(=O)(=O)N2CCc3cc(C(=O)Nc4ccc(Cl)cc4C)ccc32)cc1	3.15%
CCc1ccccc1NC(=O)N1CCN(C(=O)c2nsc3ccccc23)CC1	5.59%
CCS(=O)(=O)N1CCC(n2c(C)nc3cccnc32)CC1	12.3%
COc1cccc(N2CCN(S(=O)(=O)c3cc(Br)cc4c3N(C(=O)C3CC3)CC4)CC2)c1	-4.38%
Cc1cccc(NC(=S)NCCc2ccc(F)cc2)c1C	-6.25%
CCOC(=O)c1cccc(NC(=O)C2CCCN(S(=O)(=O)c3cnc[nH]3)C2)c1 (configuration not stated)	-31.2% (active)
COc1ccc(CCNc2ncnc3nc[nH]c23)cc1OC	-23.9%
CC1=C(C(=O)Nc2ccccc2Cl)C(c2cccs2)n2ncnc2N1 (configuration not stated)	4.21%
COc1ccc(F)cc1S(=O)(=O)N1CCCCC1	1.35%
O=C(c1cc(-c2ccc(O)cc2)on1)N1CCOCC1	-2.21%
Cc1oc(C)c(C(=O)NCCCC(=O)O)c1C(=O)NCCCC(=O)O	1.94%
CSc1ccc(C2C(C(=O)Nc3ccccc3)=C(C)Nc3nc4ccccc4n32)cc1 (configuration not stated)	3.8%
CC(=O)N1CCc2cc(S(=O)(=O)NC(Cc3ccccc3)C(=O)NCc3ccc(C)cc3)ccc21 (configuration not stated)	7.72%
Cc1nc(SCC(=O)N2CCN(c3ccccc3)CC2)[nH]c(=O)c1C	-2.36%
COc1cc(NS(=O)(=O)c2ccc(NC(=O)CN3C(=O)c4ccccc4C3=O)cc2)ncn1	11.7%
CCn1c(Cc2ccc(OC)cc2)nnc1SCC(=O)Nc1ccc(N2CCOCC2)cc1	0.621%
Cc1ccc(Cl)cc1-c1ccc(/C=N/n2cnnc2)o1	-37.1% (active)
O=C(Nc1ccccc1F)C(c1ccccc1)N1Cc2ccccc2C1=O (configuration not stated)	-0.199%
CCc1ccccc1NC(=O)c1ccc(F)c(S(=O)(=O)NC2CCCCCC2)c1	-16.4%
Cc1ccc(NC(=O)CN2C(=O)CC(C)Sc3ccccc32)c(C)c1 (configuration not stated)	5.35%
COc1ccc(-c2nc3c(c(SCC(=O)Nc4ccc(C(=O)O)cc4)n2)Cc2ccccc2O3)cc1	-4.63%
CCOC(=O)[C@H]1[C@H]2COc3cc(OC)ccc3[C@@H]2N2C(=O)N(c3ccc(Br)cc3)C(=O)[C@@]12C	-55.7% (active)

SMILES	activity change, negative = inhibition
CCN(CC)S(=O)(=O)c1nnc(NC(=O)COc2ccccc2Cl)s1	1.29%
Cc1ccc(C(=O)NC2CC(C)(C)NC(C)(C)C2)c(C)c1	-9.44%
CCC(CC)c1nn2cc(-c3ccccc3)nc2s1	14.7%
O=c1cc(Cn2nnc(-c3ccc(Cl)cc3)n2)nc2sccn12	-32.8% (active)
O=C(Nc1ccc(-c2nc3cc(NC(=O)c4ccccc4Cl)ccc3o2)cc1)c1ccccc1Cl	6.02%
COc1ccc(OCC(=O)Nc2nnc(-c3ccco3)s2)cc1	-88.7% (active)
O=C(NCc1ccccc1CN1CCCC1)c1cccc(S(=O)(=O)Nc2ccc(F)cc2)c1	2.42%
CCOC(=O)c1ccc(NC(=O)C2CC(=O)Nc3nc4ccccc4n32)cc1 (configuration not stated)	2.09%
CN(C)[C@@H]1C(=O)C(C(N)=O)=C(O)[C@@]2(O)C(=O)C3=C(O)c4c(O)ccc(Cl)c4[C@@H](O)[C@H]3C[C@@H]12	-42.8% (active)
COc1ccc(NC(=O)/C(Cl)=C(/Cl)S(=O)Cc2ccc(C)cc2)cn1 (configuration not stated)	-37.4% (active)
COc1ccc(-n2c(C)nc3c(cnn3-c3ccc(F)cc3)c2=O)cc1	-26.8%
COC(=O)[C@H](CC(C)C)NC(=O)N1CCCCC1C (some centres not stated)	-78.1% (active)
S=C(Nc1ccc(Br)cc1Cl)NC1CCN(Cc2ccccc2)CC1	-18.2%
Cc1ccc(NC(=O)c2ccc3[nH]c(C)cc(=O)c3c2)c(C)c1	-2.41%
COCCCNC(=S)N1CCN(c2nc(-c3cccc(OC)c3)cs2)CC1	-31% (active)
Cc1cc(C)nc(NC(=O)/C=C/c2ccc(Cl)cc2)n1	4.01%
Cc1cc(OCC(=O)NC2CCN(C)CC2)ccc1[N+](=O)[O-]	-13%
Oc1ccc(-n2nnnc2SCc2c(F)cccc2Cl)cc1	-17.7%
O=C(OCC(=O)N1CCc2ccccc21)c1ccc([N+](=O)[O-])cc1	-13%
C#CCOCCOCCOCCNc1nc(N2CCN(C(=O)[C@H](CCCCN)n3cc([C@@H](N)C(C)CC)nn3)CC2)nc(N2CCN(C(=O)[C@H](Cc3ccc(O)cc3)n3cc([C@@H](N)C(C)CC)nn3)CC2)n1 (some centres not stated)	-11.3%
COc1cc(NC(=O)CN2CCN(S(=O)(=O)c3ccc(Br)cc3)CC2)cc(OC)c1	-5.38%
O=C(Nc1ccc2c(c1)OCO2)c1cc(-c2cccc(Cl)c2)on1	-3.15%
COc1cccc(-c2nc(S(=O)(=O)c3ccc(C)cc3)c(NCc3ccccc3)o2)c1	24.7%

SMILES	activity change, negative = inhibition
COc1ccccc1N1CCN(C2C(=O)c3ccccc3N2C(C)=O)CC1 (configuration not stated)	-1.14%
Cc1ccc(Nc2c3c(nc4ccccc24)CCC3)cc1	-39.1% (active)
COc1ccc(C2=NOC(COC(=O)c3ccc4ccccc4n3)C2)cc1 (configuration not stated)	-39.5% (active)
CC1=C(C(=O)OCC(C)C)C(c2ccc(OCc3ccccc3)cc2)N2C(=O)CCSC2=N1 (configuration not stated)	4.42%
Cc1ccc(NC(=O)c2cn3c4c(ccc(Cl)c4c2=O)OC(C)C3)cc1C (configuration not stated)	-1.66%
CCOc1ccc(NC(=O)c2c(NC(=O)Cc3ccccc3)sc3c2CCCCC3)cc1	0.456%
COc1cc(OC)cc(C(=O)NCCSCc2ccco2)c1	4.54%
CC(C)Sc1oc(-c2cccs2)nc1S(=O)(=O)c1ccc(Cl)cc1	14.3%
O=C(NCCc1csc(-c2ccc(C(F)(F)F)cc2)n1)C(=O)Nc1ccc(F)c(Cl)c1	-0.398%
COc1cccc(NC(=O)CN(C)C(=O)c2ccccc2CCc2ccccc2)c1	3.89%
COc1ccc(N=C2SC(C(=O)Nc3ccc(F)cc3)CC(=O)N2C)cc1 (configuration not stated)	5.67%
NC(=O)c1ccc(Nc2ccc3c(c2)CCC3)c([N+](=O)[O-])c1	-48.2% (active)
C=C(Cl)COC(=O)C1C2C=CC(C2)C1C(=O)O (configuration not stated)	6.01%
COc1ccccc1-c1nnc(C2CCN(C(=O)c3ccc(Cl)cc3)CC2)o1	-12.2%
CC(C)C[C@H](CO)Nc1nc(N(C)c2cccc(Cl)c2)c2ncn(C(C)C)c2n1	-34% (active)
COc1ccc(C2Sc3ccccc3NC3=C2C(=O)c2ccccc23)c(OC)c1OC (configuration not stated)	-5.17%
CC(C)Oc1ccc(CN2CCC(n3nccc3NC(=O)c3cccnc3)CC2)cc1	8.77%
CC(NC(=S)Nc1ccc(OC(F)F)cc1)c1ccc(F)cc1 (configuration not stated)	-35.4% (active)
COc1ccc(OC)c(NC(=O)CSC2=Nc3ccccc3C3=NC(CC(=O)NCc4ccc(F)cc4)C(=O)N23)c1 (configuration not stated)	2.28%
COc1cc(C(CC(=O)NCCC(C)C)N2Cc3ccccc3C2=O)cc(OC)c1OC (configuration not stated)	-5.18%
COc1ccccc1CN1CCC(CNC(=O)c2cnn(-c3cccc(Cl)c3)c2C2CCN(C(=O)OC(C)(C)C)CC2)CC1	3.93%
Cc1cccc(C)c1-n1ncc(C(=O)NCCCN2CCCCC2)c1C1CCN(C(=O)OC(C)(C)C)CC1	40.2%
O=C(Nc1ccc2nc(SCC(=O)N3CCCc4ccccc43)sc2c1)c1ccc(Cl)cc1	-13.6%

SMILES	activity change, negative = inhibition
Cc1c(CN2CCC(CO)(CCOc3ccccc3)CC2)[nH]c2ccc(Cl)cc12	-2.77%
O=C(Cn1cc(SCc2ccccc2)c2ccccc21)N1CCCCC1	-7.17%
O=C(CSc1n[nH]c(-c2ccccc2)n1)N1CCCCC1	-15.7%
CCOc1ccccc1NC(=O)CN1CCN(S(=O)(=O)c2ccc(Br)cc2)CC1	6.89%
CN(CC(=O)NCC(c1ccccc1)N1CCCC1)S(=O)(=O)c1ccc(Cl)cc1 (configuration not stated)	12.1%
CCc1nc2onc(C)c2c(=O)n1CC(=O)O	10.4%
Cc1ccc(CNC(=O)CSC2=Nc3ccccc3C3=NC(C)C(=O)N23)cc1 (configuration not stated)	-1.57%
Cc1cc(F)ccc1NC1(c2ccccc2)C(=O)c2ccccc2C1=O	-5.68%
COc1cccc(CNCCSc2nnnn2C)c1OCc1ccccc1Cl	-5.2%
CCSc1ncc(Cl)c(C(=O)Nc2c(C(=O)c3ccccc3)oc3ccccc23)n1	-6.04%
CCOc1ccccc1NC(=O)CCn1cnnn1	-17.8%
CC(=O)c1ccc(NC(c2ccc(F)cc2)c2nnc(-c3ccccc3)o2)cc1 (configuration not stated)	-24.1%
CCCCC(=O)NNC(=S)NC(=O)C(c1ccccc1)c1ccccc1	-50.5% (active)
CC(NC(=O)c1cc(=O)[nH]c2ccccc12)c1ccc(F)cc1F (configuration not stated)	-0.391%
Cc1ccc(NS(=O)(=O)c2cn(C)c(=O)n(C)c2=O)c(C)c1	-34.8% (active)
N=c1n(Cc2ccc(Cl)cc2)c2ccccc2n1CC(O)c1ccco1 (configuration not stated)	-51.9% (active)
Cc1ccc(Cl)cc1NC(=O)COC(=O)CC(C)(C)C	4.47%
CCOC(=O)N1CCc2c(sc(NCc3cccc(F)c3)c2C(=O)Nc2ccccc2OCC)C1	-17.6%
CCOc1ccc(-c2n[nH]c3c2C(c2ccccc2OC)N(c2ccc(Br)cc2)C3=O)cc1 (configuration not stated)	9.65%
COc1cccc(-n2ccn(CC(=O)NCc3ccc(C)cc3)c(=O)c2=O)c1	-17.3%
CCOc1ccc(C2C(=O)N(C3CCCCC3)CC(=O)N2CCC2=CCCCC2)cc1OC (configuration not stated)	39.1%
CCN(CC)S(=O)(=O)c1ccc(N2CCCC2)c(NS(=O)(=O)c2cccs2)c1	-40.2% (active)
COc1ccc(-c2c(C)c3ccc(O)c(CN4CCCC4)c3oc2=O)cc1OC	3.24%
